The subject of assay [1] is CRL-7250. Nature of the assay: Cytotoxic Profiling of Annotated Libraries Using Quantitative High-Throughput Screening (AID 1296008). Further: potency means the concentration at half of the fitted maximal effect. On max response: on the % scale 0 is the no-effect control and ±100 the full control effect. The following applies: Five cell lines viability, CellTiter-Glo ATP luminescence, 48-72 h; max response: active compounds read low. Summed up: (§1)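 Cytotoxicity was measured as CellTiter-Glo ATP luminescence, read after 10 min at room temperature. Compound treatment of the cells lasted 48 or 72 hr at 37 degrees Celsius in a qHTS format.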
A general note: ATP-based viability assays read luminescence as a measure of living cells.

Assay [2] concerns HEK293. The description is as above. The following applies: Five cell lines viability, CellTiter-Glo ATP luminescence, 48-72 h; max response: active compounds read low. The method in brief: as §1
Assay [3] deals with HaCat. Described as above. To be noted: Five cell lines viability, CellTiter-Glo ATP luminescence, 48-72 h; max response: active compounds read low. The method in brief:
as §1

In assay [4] the test system is KB-3-1. The assay is described as above. The following applies: Five cell lines viability, CellTiter-Glo ATP luminescence, 48-72 h; max response: active compounds read low. The method in brief: as §1
The test system of assay [5] is NIH3T3. The description is as above. To be noted: Five cell lines viability, CellTiter-Glo ATP luminescence, 48-72 h; max response: active compounds read low. Summed up: as §1
Assay [6] relates to W2. Kind of assay: qHTS profiling for inhibitors of Plasmodium falciparum proliferation (AID 504749). Further: potency means the concentration at half of the fitted maximal effect. The following applies: P. falciparum in erythrocytes, SYBR Green DNA, 72 h; series mostly up to 28.7 µM. The method in brief:
(§2)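 In a 72 h erythrocytic culture (37 C, humidified, 5% CO2) at 2.5% hematocrit and 0.3% starting parasitemia, compounds were tested; SYBR Green I in detergent lysis buffer stained parasite DNA overnight.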
In general terms: In qHTS, concentration-response curves come from the screen itself.

The test system of assay [7] is HACAT. Kind of assay: qHTS assay to identify novel small-molecules to repurpose for Merkel cell carcinoma treatment (AID 1296009). To be noted: MCC and control cell lines, CellTiter-Glo viability, 72 h; series mostly up to 44.8 µM. Summed up: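 Cell viability measured by CellTiter-Glo following 72 hr compound treatment at 37 degree celsius, with NPC and MIPE libraries tested in 8- and 11-point concentration series.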

Assay [8] has as its system TAB109. Nature of the assay: qHTS profiling for inhibitors of Plasmodium falciparum proliferation (AID 504749). Further: potency means the concentration at half of the fitted maximal effect. The following applies: P. falciparum in erythrocytes, SYBR Green DNA, 72 h; series mostly up to 28.7 µM. Summed up:
as §2

In assay [9] the test system is TAB113. The assay is described as above. The following applies: P. falciparum in erythrocytes, SYBR Green DNA, 72 h; series mostly up to 28.7 µM. The method in brief: as §2
For assay [10], the system named is TAB165. Described as above. To be noted: P. falciparum in erythrocytes, SYBR Green DNA, 72 h; series mostly up to 28.7 µM. Summed up: as §2

Structures are written as SMILES. “And” between values parts separate entries of the source, which are not always exact repeats. Equal entries are not always repeated. Records with an inconclusive call do not appear. A number with no mark means an inactive call. The source made the active and inactive calls. The call rests on the fitted dose curve; in most records, active means well fitted inhibition curve with a large enough effect; inconclusive means small, poorly fitted or top-dose-only effect; inactive means flat fitted curve, though single readings scatter.
Further: nearly all actives have a fitted effect of over 60% in size.

For `CN1CCN(C2=Nc3cc(Cl)ccc3Nc3ccccc32)CC1`, the max response in [1] is -7.49% and -17.9%; in assay [3], 2.26%; in assay [4], 6.37%. The Potency in [2] is 13.3 µM (active). The compound was called inactive in [5].

`CN(C)CCC=C1c2ccccc2C=Cc2ccccc21`: the Potency in assay [6] was 1.2 µM (active); in assay [2], 26.4 µM (active). Moreover, the max response is -6.55% in assay [1]; -7.06% and -14.3% in assay [4]; -0.444% in assay [5]. The result in assay [3] and in assay [7] was inactive.

On to `Cn1c(=O)c2c(ncn2C)n(C)c1=O`, for which the Potency result in assay [8], in [9], in assay [10] and in assay [6] was “inactive” throughout. In addition, the max response was 0.692% and -3.54% in [1]; -13.2% and 0.976% in assay [2]; 1.8% and -12.8% in [3]; 3.75% in [4]; -9.99% and -2.17% in assay [5].

As to `Nc1ccn([C@H]2CC[C@@H](CO)O2)c(=O)n1`, the max response is -6.37% and 1.28% in assay [1]; -8.68% in assay [3]; -19.7% in assay [4]; -7.7% and 2.02% in [5]. Also, the compound was called inactive in assay [2], in [3], in assay [4] and in assay [7].

For the compound `CCC1(C)CC(=O)NC1=O` (stereo unspecified), the max response was 0.182% in [1]; -13.5% in assay [3]; 7.96% and 9.28% in assay [4]. For the same compound, the compound was classed as inactive in assay [2], in [3], in assay [5] and in [7].

In the case of `Clc1ccccc1C(c1ccccc1)(c1ccccc1)n1ccnc1`, the Potency is 0.794 µM (active) in assay [8]; 0.631 µM (active) in assay [9]; 0.1 µM (active) in [10]; 0.405 µM (active) in assay [6]; 20.9 µM (active) in assay [2]. The max response in [1] was -11.6% and -17.2%; in assay [3], -12.4% and -20.3%; in assay [4], -12.5%.

In the case of `CN1C2CCC1CC(OC(=O)C(CO)c1ccccc1)C2` (stereo unspecified), the max response in [1] is -10.2%; in [2], 0.412%; in assay [4] it was 0.626%; in [5], -0.822%. Moreover, the outcome in assay [3] and in [7] was inactive.

For the compound `COc1ccc(CCN(C)CCCC(C#N)(c2ccc(OC)c(OC)c2)C(C)C)cc1OC` (stereo unspecified), the Potency entry in assay [9] and in assay [10] was “inactive” in each case. In addition, the max response in [1] was -3.47% and -1.73%; in assay [2] it was -14.8%; in [3], -28.3%; in [5] it was -15.4% and 3.75%. Moreover, the result in assay [3] and in assay [7] was inactive.

`O=C1Cc2cc(CCN3CCN(c4nsc5ccccc45)CC3)c(Cl)cc2N1`: the max response in assay [1] was -1.82% and -0.528%; in assay [3], -2.23% and 4.15%; in [5] it was -14.8% and 4.36%. Further, in assay [2], the Potency was 16.8 µM (active). For the same compound, the outcome in [3], in [5] and in assay [7] was inactive.

As to `COc1cc2nc(N(C)CCCNC(=O)C3CCCO3)nc(N)c2cc1OC` (stereo unspecified), the max response was -3.88% in [1]; 0.95% in assay [2]; -0.905% and -4.65% in assay [3]; 9.19% and 1.98% in assay [4]. Moreover, in assay [5], the result was inactive.

`CN(C)CCOC(c1ccccc1)c1ccccc1`: the Potency entry in assay [9] is “inactive”. Also, the Potency in [6] is 0.953 µM (active). In addition, the max response was -3.47% and -12.2% in assay [1]; 4.19% and -2.75% in assay [4]. Further, the compound was called inactive in [2], in assay [3], in assay [4], in assay [5] and in assay [7].

Take `Cc1ccccc1N1C(=O)c2cc(S(N)(=O)=O)c(Cl)cc2NC1C` (stereo unspecified): the values for the max response in assay [1], in [3] and in assay [5] were -4.5%, 0.851% and 4.24%, respectively. Further, the result in assay [2], in assay [3], in assay [5] and in [7] was inactive.

As to `NCCc1cnc[nH]1`, the Potency entry in assay [8], in assay [9], in [10] and in [6] was “inactive” in each case. Besides, the compound was called inactive in assay [1], in assay [2] and in assay [5]. Besides, the max response in assay [2] is 4.08%; in [3] it was -11% and 1.72%; in [5], -6.9%.

In the case of `Clc1ccc(C(c2ccccc2Cl)C(Cl)Cl)cc1` (stereo unspecified), the Potency result in assay [8], in [9] and in assay [10] was “inactive” each time. In addition, the max response in assay [1] is -3.27%; in [2] it was -1.26%; in assay [3], -1.22%; in assay [4], -10.1% and -1.61%; in [5], -2.6% and -1.15%. Besides, the compound was called inactive in [3] and in assay [7].

For `CCOC(=O)Nc1ccc(NCc2ccc(F)cc2)nc1N`, the Potency is 10 µM (active) in assay [8], 11.2 µM (active) in assay [9], 10 µM (active) in assay [10] and 3.79 µM (active) in assay [6]. For the same compound, the max response in assay [1] is -7.5% and -7.01%; in assay [2] it was -4.26%; in assay [3] it was -2.04% and -3.24%; in assay [4] it was -2.17% and -13.9% and -5.9%; in assay [5] it was 4.91%. Moreover, the call in assay [5] was inactive.

As to `CC(CCc1ccc(O)cc1)NCCc1ccc(O)c(O)c1` (stereo unspecified), the Potency result in assay [8], in assay [9] and in assay [10] was “inactive” each time. Also, the Potency in assay [1] is 23.7 µM (active). Also, the max response is -19% in assay [2]; 0.349% in assay [3]; -2.1% in [4]; -1.03% and 1.16% in assay [5]. The result in [3] and in [7] was inactive.

In the case of `CCCCc1oc2ccccc2c1C(=O)c1cc(I)c(OCCN(CC)CC)c(I)c1`, the Potency in assay [8] is 7.08 µM (active); in assay [9], 12.6 µM (active); in assay [10], 3.16 µM (active); in assay [6], 4.26 µM (active); in assay [2], 23.5 µM (active). Also, the max response in [1] was -7.04% and -18.2%; in [4], -16.7% and -5.99% and -5.01%; in assay [5] it was -21.3% and -20.5%. Moreover, the call in [3] and in assay [7] was inactive.

The record behind these values is PubChem BioAssay (NCATS).
